Hits are enriched below; roughly 12% of the tested compounds scored in any of these assays.
HP1b chromo inh: HP1-beta chromodomain-methylated histone interaction inhibition. 390,000 compounds, 0.56% hits. P83916. Potency, µM (series often up to 114 µM), for inactives: at the highest dose activity change, negative = inhibition, hits mostly inhibitors. AID 540317. AlphaScreen HP1-beta / biotin-H3K9me3 peptide binding; note: nearly all actives have a fitted effect of over 70% in size
Target sequence (P83916 whole entry, looked up): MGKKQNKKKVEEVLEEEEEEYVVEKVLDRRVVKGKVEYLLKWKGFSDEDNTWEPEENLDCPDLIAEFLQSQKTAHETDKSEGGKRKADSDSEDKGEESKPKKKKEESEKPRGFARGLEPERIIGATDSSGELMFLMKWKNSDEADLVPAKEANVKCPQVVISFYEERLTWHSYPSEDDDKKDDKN
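Compound inhibition of the preformed complex between 50 nM HP1-beta and 50 nM biotinylated H3K9me3 peptide was read by AlphaScreen. Buffer was PBS pH 7.4 with 0.01% Tween-20. Incubations ran 30 min at room temperature, with 10 ug/mL donor/acceptor beads.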
JMJD2A Tudor: JMJD2A Tudor domain (human) inhibition | Potency, µM (highest dose often 114 µM), inactives show top-dose activity change, negative = inhibition, most hits filed as inhibitors | AlphaScreen JMJD2A-Tudor / H3K4me3 peptide binding | 390,000 compounds, 4.4% hits | O75164 | AID 504339; note: % is set by controls: 0 for no effect and ±100 for the full control effect; nearly all actives have a fitted effect of over 50% in size
Sfp inh: Sfp phosphopantetheinyl transferase inhibition; Q9F4F7; Potency, µM, inactives show largest response in the series, negative = inhibition, actives largely listed as inhibitors; AID 1490; Biochemical Sfp PPTase activity, qHTS; 310,000 compounds, 3.5% hits;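 note: the enzyme is Sfp with the accession as filed and its product quenches rhodamine fluorescence; 0% = enzyme reaction without inhibitor and -100% = no enzyme wells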
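Compounds were incubated with enzyme (final 15 nM) for 15 min at room temperature before substrate addition started the reaction. Fluorescence at 525 nm excitation, 598 nm emission was recorded immediately and after 30 minutes.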
G9a inh: G9a (human) methyltransferase inhibition; Q96KQ7; G9a H3K9 monomethylation, AlphaScreen, 2 h; Potency, µM (titrated, usually from 102 µM), for inactives: at the top dose activity, negative = inhibition, usual class: inhibitors; 350,000 compounds, 8.8% hits; AID 504332; note: % is set by controls: 0 for no effect and ±100 for the full control effect; nearly all actives have a fitted effect of over 75% in size
Target sequence (Q96KQ7 913-1193 limits assumed): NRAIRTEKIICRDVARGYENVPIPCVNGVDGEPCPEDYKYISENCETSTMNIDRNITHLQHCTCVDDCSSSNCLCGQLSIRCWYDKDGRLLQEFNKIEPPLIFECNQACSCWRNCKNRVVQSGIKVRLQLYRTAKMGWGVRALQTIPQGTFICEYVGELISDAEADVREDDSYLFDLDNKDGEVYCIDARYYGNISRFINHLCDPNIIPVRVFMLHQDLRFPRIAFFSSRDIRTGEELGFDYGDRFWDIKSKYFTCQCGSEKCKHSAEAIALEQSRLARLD
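AlphaScreen detection with an anti-monomethyl H3K9 antibody quantified product after a 2 h room-temperature reaction containing 500 nM biotinylated H3K9 peptide, 20 µM SAM and 20 nM enzyme, which had been preincubated 15 min with compound.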
BAZ2B inh: inhibitors of human BAZ2B bromodomain. AlphaScreen BAZ2B-H3K14Ac peptide displacement. Potency, µM (top dose mostly 114 µM), for inactives: at the highest dose activity change, negative = inhibition, hits mostly inhibitors. 360,000 compounds, 4.4% hits. AID 504333; note: % is set by controls: 0 for no effect and ±100 for the full control effect; nearly all actives have a fitted effect of over 60% in size
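AlphaScreen luminescence quantifies BAZ2B engagement of H3K14Ac peptide; the protein and biotinylated peptide are both at 50 nM final, buffer PBS pH 7.4 with 0.01% Tween-20, all steps at room temperature.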
* marks the source's active call; other numbers are inactive results; ? = inconclusive; / = no result given; [ ] = dose if it differs, or a comment. Calls come from the whole dose curve; as a rule, active = well fitted curve in the direction sought with a large enough effect; inconclusive = small, poorly fitted or top-dose-only effect, or another doubt; inactive = no such curve, though single readings can be large; an effect the other way counts as inactive or inconclusive. Potency is the fitted concentration of half-maximal effect.

SMILES	HP1b chromo inh	JMJD2A Tudor	Sfp inh	G9a inh	BAZ2B inh
CC(/C=C/c1ccco1)=N\NC(=O)COc1ccc(C)c(C)c1	15%	-33%	?	40µM*	?
CCOC(=O)Cc1csc(NC(=S)NC(=O)c2ccccc2)n1	62%	-16%	16µM*	?	?
COc1ccc(OC)c(CNc2ccc(F)c(Cl)c2)c1	-4%	?	3%	50µM*	?
C/C(=N\NC(=O)c1ccc2c(c1)OCO2)c1ccc2c(c1)OCO2	34%	-10%	12%	0%	-6%
COc1ccc(C(=O)NCC(c2ccc(N(C)C)cc2)N2CCc3ccccc32)cc1 (stereo not drawn)	10µM*	7.1µM*	/	10µM*	8.9µM*
COc1ccc(Cl)cc1NC(=O)c1c(NCc2sccc2C)sc2c1CCCC2	?	50µM*	/	2.8µM*	45µM*
c1ccc(CN2CCN(Cc3c[nH]c4ccccc34)CC2)cc1	-2%	-22%	10%	-40%	-34%
COc1cc2c(c(OC)c1OC)-c1c(cc(OC)c(OC)c1OC)CC(C)C(C)C2 (stereo not drawn)	/	/	-22%	/	/
COc1cc(CN(C(=O)COc2ccc(Cl)cc2)c2ccccn2)cc(OC)c1OC	43%	-9%	/	-26%[59 µM]	-6%
COc1ccc(NCC(=O)N/N=C/c2c(C)nn(Cc3ccccc3)c2Cl)cc1	-28%	?	-12%	?	45µM*
O=C(NCc1ccncc1)C(=O)NCC1OCCN1S(=O)(=O)c1ccc(F)cc1 (stereo not drawn)	31%	-10%	4%	?	-21%
COc1ccc(-c2c(C)nn3c(-c4ccccc4)cc(-c4ccccc4)nc23)cc1OC	?	-27%	/	?	?
Clc1ccc(OCCNCCc2ccccc2)cc1	47%	1%	11%	?	-5%
Cn1cnnc1SCC(=O)NCCc1ccccc1	-1%	-10%	7%	17%	8%
CC1CCCC(C)N1/N=C/c1ccc(Cl)cc1 (stereo not drawn)	-2%	-35%	-8%	6%[12.7 µM]	-11%
COc1ccc(N2CCN(C(=O)C(=O)c3c[nH]c4ccccc34)CC2)cc1	-9%[57 µM]	?	18%	45µM*	?
CC(=O)c1ccc(N2CCN(CC(O)COC(c3ccccc3)c3ccccc3C)CC2)cc1 (stereo not drawn)	45µM*	4.5µM*	?	8.9µM*	25µM*
CCOc1ccc(C(=O)NCC(=O)OCc2cc(C(C)=O)ccc2OC)cc1	5%	-4%	-7%	45µM*	8%
COc1ccccc1CNC(=O)CNCCc1ccc(OC)c(OC)c1	?	22µM*	-9%	/	50µM*
CN(C)S(=O)(=O)c1ccc(N2CCCC2)c(C(=O)Nc2ccccc2Br)c1	28%	-17%	/	45µM*	6%
CCOc1[nH]c(/N=C/c2ccccc2)c(C#N)c1C#N	6%	-17%	/	/	/
COc1ccc(C(=O)CSC2=C(C#N)C3(CCCCC3)C(C#N)=C(N)N2)cc1	-1%	-32%	6%	?	-38%
CC(NC(=O)COC(=O)c1cc(=O)c2ccccc2o1)c1ccccc1 (stereo not drawn)	20%	0%	/	/	/
O=C(O)/C=C/C(=O)N(Cc1ccccc1)Cc1ccco1	28%	2%	9%	5%	-8%
CCCCN1C(=O)CN(C2CCCCCC2)C(=O)C1c1ccc(OC(C)C)c(OC)c1 (stereo not drawn)	21%	-9%	/	7%[59 µM]	-10%
O=C1CCC(=O)N1OCCCOc1ccc2c(c1)CCC2	39%	1%	24%	-4%[59 µM]	9%
O=C(CCn1c(=O)c2cccn2c2cccnc21)Nc1ccccc1Br	10%	-16%	/	-3%[59 µM]	-3%
COc1ccc(-c2c[n+]3c4n2CCCCC4=C(c2ccccc2)C3)cc1	-5%	40µM*	-28%	14µM*	56µM*
